Assay results from PubChem BioAssay (NCATS).
Activity calls are given as the source filed them. The call rests on the fitted dose curve; in most records, active means well fitted curve in the direction sought with a large enough effect; inactive means no such curve, though single readings can be large or run the other way. Residues, ends and D or L forms follow the SMILES beside them. *: point of attachment. Cbz = O=C(OCc1ccccc1)*

molecular target: Alpha-galactosidase A (Homo sapiens) (UniProt P06280); experiment: Counterscreen for Glucocerebrosidase Inhibitors: qHTS Assay for Human alpha-Galactosidase at pH 4.5 (AID 992); settings: purified enzyme, fluorogenic substrate; series mostly up to 76.9 µM
Sequence (P06280 whole entry, looked up): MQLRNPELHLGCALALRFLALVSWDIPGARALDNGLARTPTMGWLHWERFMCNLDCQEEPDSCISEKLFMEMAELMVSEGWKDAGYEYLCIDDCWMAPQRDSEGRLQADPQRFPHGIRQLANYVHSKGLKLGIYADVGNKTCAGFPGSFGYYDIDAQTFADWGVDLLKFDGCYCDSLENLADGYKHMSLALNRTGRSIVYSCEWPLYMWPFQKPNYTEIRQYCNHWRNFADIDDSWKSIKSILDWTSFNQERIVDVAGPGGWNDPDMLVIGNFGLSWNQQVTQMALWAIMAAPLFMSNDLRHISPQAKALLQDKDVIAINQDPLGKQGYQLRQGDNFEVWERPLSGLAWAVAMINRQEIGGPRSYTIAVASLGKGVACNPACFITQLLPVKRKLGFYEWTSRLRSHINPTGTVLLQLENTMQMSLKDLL
Excerpt: NIH Chemical Genomics Center [NCGC]
NIH Molecular Libraries Screening Centers Network [MLSCN]
PI Name: Zheng, Wei [NIH]
Alpha-galactosidase is a homodimeric glycoprotein that hydrolyzes the terminal alpha-galactosyl moieties from glycolipids and glycoproteins. Deficiency of this enzyme results in Fabry Disease with progressive accumulation of globotriaosylceramide and other glycosphingolipids in vascular endothelial cells that causes renal failure, myocardial infarction and stroke, and premature death in patients. It has reported that the improper folding and trafficking of alpha-galactosidase resulted from the genetic mutations may account for a significant numbers of Fabry patients. […] We optimized this alpha-galactosidase assay in 1536-well plate format for identifying the novel small molecule inhibitors with the structures other than the sugar analogs in order to develop the new pharmacological chaperones.
NCGC Assay Protocol Summary:
This is a fluorogenic enzyme assay with 4-Methylumbelliferyl alpha-D-galactopyranoside as the substrate and human […] as the enzyme preparation. Upon the hydrolysis of this fluorogenic substrate, the resulting product, […]. 4-Methyllumbelliferone, can be excited at 365 nm and emits at 440 nm which can be detected by a standard fluorescence plate reader. Data were normalized to the controls for basal activity (without enzyme) and 100% activity (with enzyme). In the AC50 values were determined from concentration-response data modeled with the standard Hill equation.
Assay buffer: 50 mM citric acid, 0.005% Tween-20, pH 4.5. (pH 4.5 is an optimal condition for this enzyme assay)
1536-well assay protocol for the human alpha-galactosidase:
(1) Add 2 ul/well of enzyme (2 nM final)
(2) Add 23 nL compounds in DMSO solution. The final titration was 0.7 nM to 77 uM.
(3) Add 1 ul of substrate (80 uM final)
(4) Incubate at room temperature for 20 min.
(5) Add 2 ul stop solution (1M NaOH and 1M Glycine mixture, pH 10)
(6) Detect the assay plate in a ViewLux plate reader (PerkinElmer) with Ex=365 nm and Em=440nm.
Keywords: Alpha-galactosidase, Fabry Disease, pharmacological chaperone, chaperone therapy, high throughput screening, alpha-galactosidase inhibitor, MLSMR, MLSCN, NIH Roadmap, qHTS and NCGC

Compound | outcome
COC(=O)[C@H](NC(=O)c1cc(-c2ccccc2)nc2ccccc12)c1ccccc1 | inactive
CC(C)(C)c1cc(/C=C(\C#N)C(N)=S)cc(C(C)(C)C)c1O | inactive
CNCCNS(=O)(=O)c1cccc2cnccc12 | inactive
O=c1onc2cnc3ccccc3n12 | inactive
Cc1cccc(C(=O)NCN2CCN(c3ccccc3C#N)CC2)c1 | inactive
C=CCn1c(=O)c2c(nc(-c3ccc(S(=O)(=O)O)cc3)n2C)n(C)c1=O | inactive
Nc1ncnc2c1ncn2C1CCCC1 | inactive
N#C/C(=C\c1ccc(O)c(O)c1)C(=O)NCCCNC(=O)/C(C#N)=C/c1ccc(O)c(O)c1 | inactive
O=C(OCCN1CCOCC1)C1(c2ccccc2)CCCCC1 | inactive
Cn1c(=O)c2[nH]c(C3CCCC3)nc2n(C)c1=O | inactive
O=c1[nH]ccc2c(O)cccc12 | inactive
Cc1nc(N=Nc2cc(S(=O)(=O)O)c3cc([N+](=O)[O-])cc(S(=O)(=O)O)c3c2)c(COP(=O)(O)O)c(C=O)c1O | inactive
CC(C)[C@H](NC(=O)OCc1ccccc1)C(=O)N[C@H](C=O)Cc1ccccc1 (Cbz-Val-Phe-aldehyde) | inactive
Cn1c(=O)[nH]c2ncn(C)c2c1=O | inactive
CCCc1c(OCCCOc2ccc(OCC(=O)O)cc2)ccc(C(C)=O)c1O | inactive
c1ccc(CN2CCC3(CCCc4ccccc43)CC2)cc1 | inactive
N#Cc1cc2nc(O)c(O)nc2cc1[N+](=O)[O-] | inactive
CC(=O)C(C)=O | inactive
Nc1ncnc2c1c(-c1ccc(Oc3ccccc3)cc1)cn2C1CCCC1 | inactive
O=c1[nH]c2ccccc2c2ccccc12 | inactive

Compound | outcome
Cn1cc(C(=O)OCC2CCN(CCNS(C)(=O)=O)CC2)c2ccccc21 | inactive
N=C(N)c1ccccc1 | inactive
O=c1cc(-c2ccccc2)[nH]c2nc(Cl)ccc12 | inactive
NCCCCN | inactive
NC(=O)CNCCC(c1ccccc1)c1ccccc1 | inactive
NCCCNCCCCNCCCN | inactive
COc1cc2c(CCNC(C)=O)c[nH]c2cc1O | inactive
O=C(O)c1cccnc1C(=O)O | inactive
S=C(S)N1CCCC1 | inactive
CCN1C(=O)C=CC1=O | inactive
C=CC[C@H](N)C(=O)O | inactive
COc1cc(N)c(Cl)cc1C(=O)OCCN1CCCCC1 | inactive
Nc1ccc2c3c(cccc13)C(=O)NC2=O | inactive
Cc1ccc2c(c1)C(N1CCN(C)CC1)=Nc1cccnc1N2 | inactive
O=C(O)Cc1c[nH]c2ccc(O)cc12 | inactive
O=C(N[C@@H](Cc1ccccc1)C(=O)CCl)OCc1ccccc1 | inactive
NC(=O)c1ccccc1 | inactive
N[C@H](C(=O)O)[C@H](O)C(=O)O | inactive
O=C(O)C1CCNCC1 | inactive
O=C(O)C1=CC(=C(c2ccc(O)c(C(=O)O)c2)c2ccc(O)c(C(=O)O)c2)C=CC1=O | inactive
